Laboratory results from PubChem BioAssay (Tox21).
Records with an inconclusive call do not appear. The source made the active and inactive calls. Unless noted, the call rests on the fitted dose curve.

How the values were obtained:
[1] = Nuclear factor erythroid 2-related factor 2/antioxidant responsive element (Nrf2/ARE) small molecule agonists: luciferase reporter gene qHTS assay in human keratinocytes (AID 1919969); further: nearly all actives have a fitted effect of over 35% in size
[2] = target: Gonadotropin-releasing hormone receptor (Homo sapiens) (UniProt P30968); test: Human gonadotropin-releasing hormone receptor (GnRHR) small molecule agonists, calcium flux assay in GnRHR-HEK293 cells (AID 1920063); further: nearly all actives have a fitted effect of over 35% in size
In short: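 Tox21-format agonist screen using human GnRHR-expressing HEK293 cells and a fluorescent calcium dye; kinetic 3-min fluorescence reading after compound addition, 15-point concentration series run in triplicate.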

[3] = target: KiSS-1 receptor (Homo sapiens) (UniProt Q969F8); test: Human kisspeptin (KISS1R) small molecule agonists, calcium flux assay in KISS1R-HEK293 cells (AID 1920064; active means well fitted activation curve with a large enough effect in the repeat runs)
In short: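 Intracellular calcium mobilization in KISS1R-HEK293 cells was recorded by fluorescence (Ex/Em 480/540) for 3 min following compound addition to cells pre-loaded 1 h with calcium dye.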

[4] = G protein-coupled receptor (GPCR) small molecule agonists, calcium flux assay: HEK293 wild type cell line counter screen (AID 1920065)
In short: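 In this agonist-mode screen, ATP is the positive control and DMSO the vehicle. Cells grow 18 h before a 1 h dye incubation at 37 C; signal is taken at Ex/Em 480/540 over 3 min.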

[5] = p53 small molecule agonists, cell-based qHTS assay with human liver microsomes (AID 1963577);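 further: p53 response element beta-lactamase reporter cells with liver microsomes plus NADPH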
In short: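 With metabolic activation: human liver microsomes (0.5 mg/mL final) plus NADPH (0.5 mg/mL final) added alongside compounds to p53RE-bla cells; 16 h 37 C exposure; beta-lactamase read by LiveBLAzer fluorescence.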

[6] = p53 small molecule agonists, cell-based qHTS assay with rat liver microsomes (AID 1963578)
In short: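 Metabolic activation by rat liver microsomes and NADPH, each 0.5 mg/mL final, added right after compounds to p53RE-bla reporter cells (4,000/well, plated 5 h earlier). 16 h at 37 C, then LiveBLAzer substrate for 2 h at room temperature in the dark; fluorescence read-out.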

[7] = p53 small molecule agonists, cell-based qHTS assay with rat liver microsomes: qHTS cell viability counter screen (AID 1963580); further: nearly all actives have a fitted effect of over 45% in size
In short: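 p53RE-bla HCT-116 cells were exposed 16 h at 37 C to compounds with rat liver microsomes (0.5 mg/mL) and NADPH (0.5 mg/mL). Viability was measured in the same wells as ATP content by CellTiter-Glo luminescence.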

[8] = p53 small molecule agonists, cell-based qHTS assay: qHTS cell viability counter screen (AID 1963581); further: nearly all actives have a fitted effect of over 45% in size
In short: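 Compounds are pinned onto HCT-116 p53RE-bla cells and left 16 h at 37 C. Following the reporter FRET read, ATP is quantified by CellTiter-Glo luminescence after 30 min at room temperature.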

[9] = target: 5-hydroxytryptamine receptor 2A (Homo sapiens) (UniProt P28223); test: 5-hydroxytryptamine receptor 2A (HTR2A) small molecule agonists, cell-based qHTS assay (AID 1963587); further: nearly all actives have a fitted effect of over 30% in size
In short: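 CHO cells stably expressing human HTR2A, plated 18 h, loaded with calcium dye 1 h at 37 C. Agonist mode: compounds added and intracellular calcium fluorescence recorded kinetically for 2 min at 1 sec intervals.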

[10] = target: Muscarinic acetylcholine receptor M1 (Homo sapiens) (UniProt P11229); test: Cholinergic receptor muscarinic 1 (CHRM1) small molecule antagonists, cell-based qHTS assay (AID 1963588); further: nearly all actives have a fitted effect of over 40% in size
In short: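 CHRM1-CHO calcium-flux assay, antagonist mode. Cells were seeded 18 h, dye-loaded 1 h at 37 C and given compound for 5 min at RT, then acetylcholine was added at 50nM. FDSS fluorescence was read 3 min; 15 concentrations, three runs.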

[11] = target: Muscarinic acetylcholine receptor M1 (Homo sapiens) (UniProt P11229); test: Cholinergic receptor muscarinic 1 (CHRM1) small molecule agonists, cell-based qHTS assay (AID 1963589); further: nearly all actives have a fitted effect of over 35% in size
In short: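 Stable CHRM1-CHO cells (human receptor) were incubated 18 h, dye-loaded for 1 h at 37 C and exposed to test compounds for agonist activity, with calcium-dependent fluorescence followed kinetically.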

[12] = cAMP Responsive Elements (CRE) small molecule agonists, cell-based qHTS assay (AID 1963590)
In short: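 FRET-based beta-lactamase readout (LiveBLAzer B/G, 2 h RT) quantified CRE activation in HEK 293T CRE-bla cells after 3 h treatment with DMSO-dissolved compounds.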

[13] = cAMP Responsive Elements (CRE) small molecule antagonists, cell-based qHTS assay (AID 1963591; active means well fitted inhibition curve with a large enough effect in the signal ratio in the repeat runs, not every such curve was filed as active; the % refers to the signal ratio)
In short: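 qHTS in CRE-bla HEK 293T cells: compound in DMSO, then 0.25 uM NKH477 (final), 3 h at 37 °C/5% CO2; beta-lactamase FRET read-out after 2 h substrate incubation.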

[14] = target: Beta-2 adrenergic receptor (Homo sapiens) (UniProt P07550); test: Adrenergic beta2 receptor (ADRB2) small molecule antagonists, cell-based qHTS assay (AID 1963592); further: series mostly up to about 92 µM; nearly all actives have a fitted effect of over 50% in size
In short: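 Cells (CHO, stable ADRB2 overexpression) incubated 18-20hr at 37C; compounds added from DMSO; agonist mix (1nM isoproterenol, 100uM IBMX, 25uM Ro-20-1724) added; 0.5hr RT; d2-cAMP and anti-cAMP-cryptate added; 1hr RT; 665/615 nm read.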

[15] = target: D(2) dopamine receptor (Homo sapiens) (UniProt P14416); test: Dopamine D2 receptor (DRD2) small molecule agonists, cell-based qHTS assay (AID 1963594); further: nearly all actives have a fitted effect of over 35% in size
In short: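 HEK293 cells stably expressing human DRD2, pre-treated with PDE inhibitor Ro20-1724 (0.1 mM final) and compound 10 min at room temperature, then stimulated with NKH477 (200nM […]) for 30 min. cAMP read by HTRF (665/620 nm).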

[16] = target: D(2) dopamine receptor (Homo sapiens) (UniProt P14416); test: Dopamine D2 receptor (DRD2) small molecule antagonists, cell-based qHTS assay (AID 1963595; active means well fitted inhibition curve with a large enough effect in the signal ratio in the repeat runs, with a control signal flat; the % refers to the signal ratio)
In short: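 Readout: HTRF cAMP, cAMP-d2 competing with cellular cAMP for anti-cAMP cryptate, read after 1 h. Cells: DRD2-HEK293. Conditions: 0.1 mM Ro20-1724, 12 nM quinpirole, 200 nM NKH477, 30 min RT.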

[17] = p53 small molecule agonists, cell-based qHTS assay with human liver microsomes: qHTS cell viability counter screen (AID 1963579); further: nearly all actives have a fitted effect of over 45% in size
In short: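 Metabolic activation used human liver microsomes and NADPH, both 0.5 mg/mL final, over 16 hours at 37 C on p53RE-bla cells (4,000/well). Cytotoxicity measured by CellTiter-Glo luminescence, 30 min at room temperature.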

[18] = p53 small molecule agonists, cell-based qHTS assay (AID 1963582; active means well fitted activation curve with a large enough effect in the signal ratio in the repeat runs, not every such curve was filed as active; the % refers to the signal ratio)
In short: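 Agonist activity was scored from beta-lactamase FRET fluorescence in p53RE-bla cells treated 16 h at 37 C with compounds in DMSO, substrate incubation being 2 h at room temperature.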

[19] = target: 5-hydroxytryptamine receptor 2A (Homo sapiens) (UniProt P28223); test: 5-hydroxytryptamine receptor 2A (HTR2A) small molecule antagonists, cell-based qHTS assay (AID 1963586); further: nearly all actives have a fitted effect of over 45% in size
In short: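 Antagonist-mode intracellular calcium assay: DOI (4 nM) added after 5 min compound pre-incubation at room temperature to dye-loaded HTR2A-CHO cells. Fluorescence followed for 3 min, sampled every second.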

[20] = target: Beta-2 adrenergic receptor (Homo sapiens) (UniProt P07550); test: Adrenergic beta2 receptor (ADRB2) small molecule agonists, cell-based qHTS assay (AID 1963593);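 further: CHO cells stably overexpressing human ADRB2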
In short: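 CHO cells stably over-expressing ADRB2 were plated overnight at 37C, then dosed with compounds plus a stimulation mix containing 100uM IBMX and 25uM Ro-20-1724 for 0.5hr at room temperature. cAMP was measured by HTRF competition, 1hr.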

Measured: Potency

Sequence of Muscarinic acetylcholine receptor M1 (Homo sapiens) (P11229 whole entry, looked up): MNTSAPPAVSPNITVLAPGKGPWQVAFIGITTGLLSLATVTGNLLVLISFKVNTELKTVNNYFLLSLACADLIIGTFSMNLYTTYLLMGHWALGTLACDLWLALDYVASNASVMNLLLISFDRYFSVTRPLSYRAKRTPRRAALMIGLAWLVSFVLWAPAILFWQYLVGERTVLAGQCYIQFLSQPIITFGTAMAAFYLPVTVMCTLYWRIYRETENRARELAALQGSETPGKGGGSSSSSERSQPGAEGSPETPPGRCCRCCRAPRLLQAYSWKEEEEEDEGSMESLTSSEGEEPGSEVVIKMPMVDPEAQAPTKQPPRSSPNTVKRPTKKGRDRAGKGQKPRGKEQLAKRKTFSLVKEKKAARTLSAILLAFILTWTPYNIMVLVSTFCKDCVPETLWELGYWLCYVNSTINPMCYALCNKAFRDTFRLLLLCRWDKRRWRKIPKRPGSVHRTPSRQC
Sequence of Beta-2 adrenergic receptor (Homo sapiens) (P07550 whole entry, looked up): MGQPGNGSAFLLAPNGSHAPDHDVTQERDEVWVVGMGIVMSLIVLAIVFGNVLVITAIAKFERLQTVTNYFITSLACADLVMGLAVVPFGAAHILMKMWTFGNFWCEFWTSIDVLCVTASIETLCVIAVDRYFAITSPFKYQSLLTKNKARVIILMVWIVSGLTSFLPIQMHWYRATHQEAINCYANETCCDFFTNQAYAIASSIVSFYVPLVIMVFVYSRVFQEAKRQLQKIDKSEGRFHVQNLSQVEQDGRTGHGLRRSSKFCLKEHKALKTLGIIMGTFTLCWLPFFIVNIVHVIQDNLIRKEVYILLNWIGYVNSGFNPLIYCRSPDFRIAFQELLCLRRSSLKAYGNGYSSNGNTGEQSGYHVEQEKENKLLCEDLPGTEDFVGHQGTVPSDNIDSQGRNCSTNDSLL
Sequence of D(2) dopamine receptor (Homo sapiens) (P14416 whole entry, looked up): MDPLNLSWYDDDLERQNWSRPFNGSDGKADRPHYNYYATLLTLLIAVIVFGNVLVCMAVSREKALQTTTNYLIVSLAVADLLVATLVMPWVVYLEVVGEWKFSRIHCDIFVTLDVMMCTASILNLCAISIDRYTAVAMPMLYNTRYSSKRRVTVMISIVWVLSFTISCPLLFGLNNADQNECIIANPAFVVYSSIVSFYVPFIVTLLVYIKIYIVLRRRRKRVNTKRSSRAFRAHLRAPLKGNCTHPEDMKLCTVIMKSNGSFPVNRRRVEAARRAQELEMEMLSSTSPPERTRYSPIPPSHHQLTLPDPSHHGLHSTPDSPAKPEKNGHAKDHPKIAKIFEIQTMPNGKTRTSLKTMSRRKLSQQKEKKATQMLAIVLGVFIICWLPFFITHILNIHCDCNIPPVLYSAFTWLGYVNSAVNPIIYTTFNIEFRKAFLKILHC
Sequence of 5-hydroxytryptamine receptor 2A (Homo sapiens) (P28223 whole entry, looked up): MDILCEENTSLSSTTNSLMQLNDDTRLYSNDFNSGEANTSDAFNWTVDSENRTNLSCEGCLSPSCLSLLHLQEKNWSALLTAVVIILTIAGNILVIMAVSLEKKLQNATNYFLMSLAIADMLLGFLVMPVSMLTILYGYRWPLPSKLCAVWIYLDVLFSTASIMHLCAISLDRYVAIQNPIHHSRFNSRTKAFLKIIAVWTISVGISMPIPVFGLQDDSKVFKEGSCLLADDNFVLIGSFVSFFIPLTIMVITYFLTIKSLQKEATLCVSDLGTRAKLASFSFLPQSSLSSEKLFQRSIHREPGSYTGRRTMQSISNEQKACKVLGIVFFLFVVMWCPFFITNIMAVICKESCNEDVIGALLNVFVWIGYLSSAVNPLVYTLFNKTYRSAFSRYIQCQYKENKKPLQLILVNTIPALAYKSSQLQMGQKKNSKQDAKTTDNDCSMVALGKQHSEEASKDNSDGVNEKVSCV
Sequence of KiSS-1 receptor (Homo sapiens) (Q969F8 whole entry, looked up): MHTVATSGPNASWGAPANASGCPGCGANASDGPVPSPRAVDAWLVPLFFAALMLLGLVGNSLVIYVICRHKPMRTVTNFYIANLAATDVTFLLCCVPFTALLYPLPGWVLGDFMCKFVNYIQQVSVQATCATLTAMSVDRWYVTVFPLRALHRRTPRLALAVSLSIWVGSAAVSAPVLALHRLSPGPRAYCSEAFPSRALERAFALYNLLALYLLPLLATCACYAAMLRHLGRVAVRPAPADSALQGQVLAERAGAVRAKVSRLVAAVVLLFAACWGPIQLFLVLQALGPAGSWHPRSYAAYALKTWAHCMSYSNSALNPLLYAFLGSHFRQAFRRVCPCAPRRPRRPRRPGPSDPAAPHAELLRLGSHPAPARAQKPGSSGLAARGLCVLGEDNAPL
Sequence of Gonadotropin-releasing hormone receptor (Homo sapiens) (P30968 whole entry, looked up): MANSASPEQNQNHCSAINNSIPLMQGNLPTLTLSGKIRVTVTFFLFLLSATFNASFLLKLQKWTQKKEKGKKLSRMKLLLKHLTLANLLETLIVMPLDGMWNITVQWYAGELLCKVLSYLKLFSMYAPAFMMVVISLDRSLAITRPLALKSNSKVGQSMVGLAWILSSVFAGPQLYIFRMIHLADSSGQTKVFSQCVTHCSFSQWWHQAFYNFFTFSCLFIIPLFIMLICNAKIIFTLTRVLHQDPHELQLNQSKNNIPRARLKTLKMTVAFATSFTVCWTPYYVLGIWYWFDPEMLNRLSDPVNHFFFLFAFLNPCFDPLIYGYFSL

O=C(Cl)c1ccccc1[N+](=O)[O-]
not listed: [17] | [18] | [19] | [20]
inactive: all other assays above

COc1ccc(C(=O)c2cccc(O)c2)c(OC)c1
not listed: [6] | [20]
inactive: all other assays above

CCCC(C)CCC(C)=O (stereo not drawn)
not listed: [2] | [6] | [17] | [20]
inactive: all other assays above

CCCCCCN
not listed: [3] | [9] | [10] | [11] | [20]
inactive: all other assays above

C=C(C)[C@@H]1CC[C@@H](C)C[C@@H]1O
not listed: [3] | [4] | [7]
inactive: all other assays above

CCC(=O)OC(C)c1ccccc1 (stereo not drawn)
not listed: [4] | [8] | [10] | [20]
inactive: all other assays above
